SMILES strings stand for the structures. About 2,000 (1.1%) of roughly 190,000 compounds were called active. What follows is part of a selection rich in actives, with near analogues and random picks from the rest. Unmarked numbers belong to inactive results.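 Rule for the calls: active = activation above a set limit, based on mean plus 3 SD of controls (cut at about 140% in these data); inconclusive = one replicate above the limit, the other below; inactive = the rest.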

Our source for the activation values is PubChem BioAssay AID1276 (Columbia University Molecular Screening Center, 2008).

The assay is described as follows: activators of APP 5'UTR luciferase reporter, primary screen, SH-SY5Y cells (AID 1276). To be noted: SH-SY5Y APP 5'UTR luciferase reporter, luminescence; at 2 µM; stronger effect = higher value; zero percent = DMSO vehicle wells.
`O=C(NC1CCCC1)c1ccc(Br)s1`: the activation is -4.11%.
The value for `O=C(NNc1ncnc2c1cnn2-c1ccccc1)c1ccco1` was 6%; that for `Cc1ccc(Nc2nc(-c3ccc(O)cc3O)cs2)nc1` was 151% (active).
Then `O=C(Nc1nc(-c2cccnc2)cs1)c1ccccc1F`, with 61.5%; and `O=C(NCCOc1ccccc1Cl)C(=O)Nc1ccccc1`, with 0.2%; and `CC(C)CC(=O)N/C(N)=N/c1nc2ccccc2s1`, with 203% (active).
Then `O=C(N/N=C/c1ccc(Cl)cc1)c1nc2ccc([N+](=O)[O-])cc2c(=O)[nH]1`, with 5.49%.
On to `CC(C)N1CCC(NC(=O)Nc2ccccc2)CC1`, for which the activation is 15.8%.
For the compound `COc1ccccc1-c1cc(C(=O)N2CCCCC2)no1`, the activation is 113%.
Then `C=CCNC(=S)N1CCN(CCN=Cc2c(C)[nH]n(-c3ccc([N+](=O)[O-])cc3)c2=O)CC1`, with 1.34%; and `O=[N+]([O-])c1ccc2oc(-c3cccc(O)c3)nc2c1`, with 184% (active).
The value for `Cc1coc(C)c1C(=O)CC1(O)C(=O)N(C)c2ccc(Cl)cc21` (centres undefined) was 12.3%; that for `CN1C(=O)/C(=C\c2ccc(-c3ccccc3)o2)SC1=S` was 5.23%; that for `Cn1nnc2cc(C(=O)NCCC3=CCCCC3)ccc21` was 174% (active).
The value for `COc1ccc(C2CC(c3ccccc3)=NN2C(=O)COC(=O)COc2ccccc2)cc1` (centres undefined) was 0.61%.
Regarding `O=C(NCc1nnc(SCC(=O)N2CCC(Cc3ccccc3)CC2)o1)c1ccco1`, the activation is -6.49%.
Then `COc1cc(Cl)c(C)cc1NC(=O)[C@@H]1CCCN1C(=O)c1cccs1`, with -25.6%; and `N=C1C(c2nc3ccccc3s2)=C(O)CN1NC(=O)c1ccc([N+](=O)[O-])cc1`, with 150% (active).
Then `O=C(NNC(=S)NCCCN1CCOCC1)c1ccncc1`, with 1.62%.
Then `CCOc1ccc2cc(C#N)c(SCC(=O)OC)nc2c1`, with 159% (active).
For `CCOc1ncccc1C(=O)OCc1cn2cc(Cl)ccc2n1`, the activation was -0.86%.
Consider `COc1ccc(-n2c(C)cc(C(=O)CSc3nnc(-c4cccs4)o3)c2C)cc1`, for which the activation is -0.59%.
Then `COc1ccc(OC)c(/C=C/C(=O)OCC(=O)Nc2ccc3c(c2)OCCO3)c1`, with -19.2%.
Then `COCCNc1nc2nonc2nc1N1CCCC1c1nccs1` (centres undefined), with 2.4%; and `O=C(c1cccc(N2CCCC2=O)c1)N1CCOCC1`, with 10.7%; and `CC(=O)Nc1cccc(-c2csc(Nc3cccc(C)n3)n2)c1`, with 177% (active).
The value for `Cn1cnnc1SCC(=O)Nc1ccc(N2CCOCC2)cc1` was 5.51%; that for `COc1cc(NC(=O)c2cccs2)ccc1NC(=O)c1ccccc1Cl` was 37.2%; that for `Oc1ccc(-c2csc(Nc3cccnc3)n2)cc1` was 17.7%.
For the compound `CCc1ccc(NC(=O)N2CCN(c3ccccc3)CC2)cc1`, the activation was 1.57%.
The value for `CCN(CC)CCn1c(/N=C/c2cc(Br)ccc2O)nc2ccccc21` was -4.24%; that for `CCOC(=O)c1cc2c(=O)[nH]c(C(Cl)(Cl)Cl)nc2o1` was 5.69%.
With `c1ccc(-c2noc(-c3cccs3)n2)nc1`, the activation is 209% (active).
Then `Cc1cc(C)c(NC(=O)c2oc3ccccc3c2COc2ccccc2)c(C)c1`, with -0.13%; and `Cc1nc2ccccc2nc(=O)c1NNc1ccc([N+](=O)[O-])cc1`, with -4.38%.
Then `CCOCCCNC(=O)C(=O)NCCCOCC`, with -1.33%; and `Cn1nnnc1SCC(=O)NNC(=O)c1ccc(Br)cc1`, with -3.54%.
The value for `Cc1cccc(/C(N)=N/OC(=O)c2ccccc2Cl)c1` was 206% (active); that for `COc1ccccc1N1CC(O)=C(c2nc3ccccc3s2)C1=N` was 1.68%.
As to `Cc1ccc(-c2cn3cc([N+](=O)[O-])ccc3n2)cc1`, the activation was 120%.
Then `CN1CCCC(OC(=O)COc2ccc(Br)cc2)C1` (centres undefined), with 3.06%; and `CCCCOc1ccc(-c2nnc(-c3ccco3)o2)cc1`, with 136% (active); and `O=C(COC(=O)[C@H](Cc1ccccc1)NC(=O)c1cccs1)Nc1cc(F)ccc1F`, with 12.5%.
Then `COc1cc(SC)ccc1C(=O)Nc1nc(C)cs1`, with 57.9%; and `CCOc1cccc(/C=C/c2ccc3ccccc3n2)c1OC(C)=O`, with 216% (active); and `O=C(Nc1ccc2c(c1)OCCO2)c1ccc(Cl)c(S(=O)(=O)N2CCCCC2)c1`, with 30.1%.
The value for `Cc1cc(C)n(Cc2cnc(N3CCOCC3)s2)n1` was 22.6%; that for `CN1CCN(CCC(=O)N/N=C/C=C2\N(C)c3ccccc3C2(C)C)CC1` was 8.29%.
On to `c1ccc(Nc2nc(-c3ccncc3)cs2)nc1`, for which the activation is 158% (active).
For the compound `COC(=O)CSc1nc(C)c2ccc(OC)cc2n1`, the activation is 0.88%.
Then `CCCCOc1ccc(C(=O)NCc2ccco2)cc1`, with 4.26%; and `CC(OC(=O)c1ccccc1OCc1ccc(Cl)cc1)C(N)=O` (centres undefined), with 40.4%.
The value for `O=C(c1cnn2ccccc12)N1CCc2ccccc21` was 145% (active); that for `COCCNC(=O)c1ccc(N2CCC3(CC2)OCCO3)c([N+](=O)[O-])c1` was 5.47%.
For `C=CCN(C(=O)Nc1ccc2oc(C)nc2c1)c1ccccc1`, the activation was 11.6%.
The value for `Cc1ccccc1Nc1nc(N)nc(CSc2nnc3ccccn23)n1` was 59.9%; that for `O=C(Cc1ccc(-c2ccccc2)cc1)NC(c1ccccc1)c1ccccc1` was 12.7%; that for `O=C(Nc1ccccc1)Nc1nc2ccccc2s1` was 212% (active).
Then `CCN(C(=O)Cc1nc(N)n[nH]1)C1(C(=O)Nc2ccccc2)CCCCC1`, with -3.52%.
The value for `OCC1(CCOc2ccccc2)CCN(Cc2cn[nH]c2-c2ccccc2)CC1` was 7.79%; that for `O=C(COC(=O)CNS(=O)(=O)c1ccccc1)NC12CC3CC(CC(C3)C1)C2` was 0.34%.
For the compound `CCCCSc1nnc(-c2ccc(C)cc2)o1`, the activation was 115%.
For `COc1cccc(N(Cc2nnc3n2CCCCC3)C(=O)Nc2ccccc2F)c1`, the activation is 3.63%.
Then `O=C(c1cc(-c2ccccc2O)on1)N1CCCC1`, with 102%.
Take `COc1ccc(NC(=O)CSc2nc(C)cs2)cc1`: the activation was 6.05%.
On to `CN1CCN(/N=C2/C(=O)Nc3ccc([N+](=O)[O-])cc32)CC1`, for which the activation is 13.5%.
`CCc1ccc(-c2cc(C(=O)NN3CCN(C)CC3)c3ccccc3n2)cc1`: the activation is 47.9%.
The value for `Cc1noc(C)c1/C=N/Nc1ccc2ccccc2n1` was 169% (active); that for `Cc1nonc1NC(=O)CSc1nc2ccccc2cc1C#N` was 15.1%; that for `Cc1cccc(-n2c(=O)c3c(C)c(C)sc3n(CC(N)=O)c2=O)c1` was -15.7%.
Regarding `COC(=O)c1sccc1NC(=O)c1csc2c1CCCC2`, the activation was -8.07%.
With `Cc1ccc(NC(=O)Nc2ccc3oc(C)nc3c2)cc1`, the activation is 145% (active).
Consider `O=C(CN1C(=O)c2cccc3cccc1c23)Nc1ccccc1`, for which the activation was -9.88%.
Then `Cc1ccc(NC(=O)CCC(=O)N/N=C/c2ccco2)c(C)c1`, with 8.01%; and `COC(=O)CN1C(=O)N/C(=C/c2ccc(OC)c(C)c2OC)C1=O`, with -21.7%.
Then `Cc1nn(Cc2ccc(F)cc2)c(C)c1NC(=O)c1cccnc1Cl`, with 10.3%; and `Cc1nn2cc(-c3ccc(Cl)cc3)cnc2c1Br`, with 208% (active).
The value for `COc1ccc(-n2ncc3c(N4CCCc5ccccc54)ncnc32)cc1` was 48.9%.
As to `Cc1cc(=O)oc(C)c1C(=O)N1CCCCC1`, the activation is -5.29%.
The value for `CC(NCc1nc2ccccc2n1C)C12CC3CC(CC(C3)C1)C2` (centres undefined) was 9.64%; that for `CCc1nc2ccccc2c(C(=O)OC2CCCCC2=O)c1C` (centres undefined) was 2.83%.
Take `O=C1CCCc2c1nc(-c1cccc(Cl)c1)n2O`: the activation is -94.3%.
Regarding `C/C(=C\C(=O)c1ccccc1)Nc1cccc(O)c1`, the activation was 33.4%.
Then `O=C(Nc1ccn(Cc2ccccc2)n1)c1n[nH]c([N+](=O)[O-])c1Cl`, with 129%; and `CCC(=O)NC(=Nc1nc2ccccc2s1)NC(=O)CC`, with 147% (active); and `CCN1CCC(=NNC(=O)c2ccc(C)c([N+](=O)[O-])c2)CC1`, with -0.15%.
The value for `Nc1nc(-c2sc3nc4c(cc3c2N)CCCC4)nc(N2CCOCC2)n1` was 45.3%; that for `O=C(O)Cc1sc(-c2ccc(C(=O)O)cc2)nc1-c1ccccc1` was 19.5%.
Then `COc1nc(N(C)C)nc(N2CC(=O)N(CCNS(=O)(=O)c3ccc(C)cc3)C2=N)n1`, with -1.55%; and `c1ccc2sc(NN=C3CCCC3)nc2c1`, with 193% (active).
For `COc1cccc(C(=O)Nc2nc3ccc(S(C)(=O)=O)cc3s2)c1`, the activation is 61.6%.
Regarding `O=C(CCC1CCCN(C(=O)Cc2ccc(F)cc2)C1)N1CCN(c2ccccn2)CC1` (centres undefined), the activation was 10.5%.
`Cc1ccnc(Nc2nc3ccccc3s2)n1`: the activation was 127%.
Consider `CC(=O)n1cc([C@@H]2C=C(C(=O)N3CCN(Cc4ccc5c(c4)OCO5)CC3)O[C@H](OCc3ccc(CO)cc3)C2)c2ccccc21`, for which the activation was -22.2%.
Then `COc1ccc(Cc2nnc(N/N=C/c3ccccc3O)[nH]c2=O)cc1OC`, with -85.9%; and `C/C(=N\Nc1ncc(Cl)cc1Cl)c1cccs1`, with 154% (active).
On to `O=C(Nc1nc2ccc([N+](=O)[O-])cc2s1)c1ccc(S(=O)(=O)N2CCCc3ccccc32)cc1`, for which the activation is 2.11%.
On to `CNc1nc(Nc2ccc(C)c(Cl)c2)nc(N)c1[N+](=O)[O-]`, for which the activation is 153% (active).
The value for `Cc1nc(SCC(=O)Nc2cc(C)on2)c2c3c(sc2n1)CCCC3` was -10.6%.
